{
  "source": "ChEMBL document CHEMBL3988442",
  "about": "“University of Dundee, Small-Polar-MMV Screening Library” (2021)",
  "key": {"[1]": {"target": "T1, Aspartate--tRNA(Asp/Asn) ligase (Mycobacterium tuberculosis (strain ATCC 25618 / H37Rv)) (UniProt P9WFW3)", "T1 sequence (whole entry)": "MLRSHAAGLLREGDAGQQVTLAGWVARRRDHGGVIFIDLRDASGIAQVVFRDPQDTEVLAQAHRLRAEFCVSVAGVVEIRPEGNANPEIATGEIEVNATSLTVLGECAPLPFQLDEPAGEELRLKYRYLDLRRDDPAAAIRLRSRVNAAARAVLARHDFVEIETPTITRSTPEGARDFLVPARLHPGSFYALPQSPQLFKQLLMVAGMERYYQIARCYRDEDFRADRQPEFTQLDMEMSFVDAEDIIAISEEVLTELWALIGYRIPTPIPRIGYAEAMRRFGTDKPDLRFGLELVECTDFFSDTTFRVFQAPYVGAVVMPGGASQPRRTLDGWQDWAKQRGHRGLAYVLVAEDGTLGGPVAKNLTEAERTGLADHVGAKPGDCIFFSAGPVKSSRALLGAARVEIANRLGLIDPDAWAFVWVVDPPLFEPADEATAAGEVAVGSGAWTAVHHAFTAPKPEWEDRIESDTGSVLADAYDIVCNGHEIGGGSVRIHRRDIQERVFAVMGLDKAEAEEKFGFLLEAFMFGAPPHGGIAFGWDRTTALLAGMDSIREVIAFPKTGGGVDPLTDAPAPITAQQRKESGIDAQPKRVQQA", "experiment": "Assay for Asp RNA synthetase-1 from Mycobacterium tuberculosis", "type": "functional", "design": "scale not given: direction of the effect not stated beside the values", "conditions": "30 µM"}, "[2]": {"target": "Shiga toxin 2 (Escherichia coli O157:H7) (UniProt P09385+P09386)", "experiment": "E. coli 0.157:H7 Shiga Toxin SOP - stx2 screening assay", "type": "functional", "design": "scale not given: direction of the effect not stated beside the values", "conditions": "30 µM"}},
  "data": [
    {"smiles": "Cc1noc(CN(Cc2ccc3c(c2)OCO3)Cc2ccc(C)o2)n1", "values": [
      {"measurement": "Percent Effect", "setting": "[1]", "result": 13.9, "unit": "%"},
      {"measurement": "Percent Effect", "setting": "[2]", "result": 29, "unit": "%"}
    ]},
    {"smiles": "CN(Cc1cnn(-c2ccccc2)n1)CC1CCCN1c1cccnn1", "note": "(stereo not drawn)", "values": [
      {"measurement": "Percent Effect", "setting": "[1]", "result": 1.85, "unit": "%"},
      {"measurement": "Percent Effect", "setting": "[2]", "result": 16, "unit": "%"}
    ]},
    {"smiles": "Cc1ccc(C(=O)NC2CCN(Cc3noc(CC(C)C)n3)CC2)s1", "values": [
      {"measurement": "Percent Effect", "setting": "[1]", "result": 7.55, "unit": "%"},
      {"measurement": "Percent Effect", "setting": "[2]", "result": -63.2, "unit": "%"}
    ]},
    {"smiles": "CC(=O)N1CCC2(CCN(C(=O)c3ccc(Cl)c(C(F)(F)F)c3)CC2)C1", "values": [
      {"measurement": "Percent Effect", "setting": "[1]", "result": 4.41, "unit": "%"},
      {"measurement": "Percent Effect", "setting": "[2]", "result": 11.4, "unit": "%"}
    ]},
    {"smiles": "Cc1nn(C)c(N2CCOCC2)c1CNC1CCOc2ccccc21", "note": "(stereo not drawn)", "values": [
      {"measurement": "Percent Effect", "setting": "[1]", "result": -2.83, "unit": "%"},
      {"measurement": "Percent Effect", "setting": "[2]", "result": 9.33, "unit": "%"}
    ]},
    {"smiles": "CC(NC(=O)NCCCn1cncn1)c1ccccc1Cl", "note": "(stereo not drawn)", "values": [
      {"measurement": "Percent Effect", "setting": "[1]", "result": 9.3, "unit": "%"},
      {"measurement": "Percent Effect", "setting": "[2]", "result": -26.7, "unit": "%"}
    ]},
    {"smiles": "Cn1cc(CN2CCCN(C(=O)c3cc[nH]n3)CC2)cn1", "values": [
      {"measurement": "Percent Effect", "setting": "[1]", "result": -4.23, "unit": "%"},
      {"measurement": "Percent Effect", "setting": "[2]", "result": -19.9, "unit": "%"}
    ]},
    {"smiles": "CNc1nc2c(c(C(=O)N3CCCC3)n1)CN(Cc1nccn1C)CC2", "values": [
      {"measurement": "Percent Effect", "setting": "[1]", "result": 1.96, "unit": "%"},
      {"measurement": "Percent Effect", "setting": "[2]", "result": -4.2, "unit": "%"}
    ]},
    {"smiles": "N#Cc1cn(C2CC2)c(=O)n(CC(O)c2ccccc2F)c1=O", "note": "(stereo not drawn)", "values": [
      {"measurement": "Percent Effect", "setting": "[1]", "result": 0.3, "unit": "%"},
      {"measurement": "Percent Effect", "setting": "[2]", "result": 14.2, "unit": "%"}
    ]},
    {"smiles": "O=C(C1CC=CC1)N1CCC2(CC1)CN(Cc1ccccn1)CCO2", "values": [
      {"measurement": "Percent Effect", "setting": "[1]", "result": -0.381, "unit": "%"},
      {"measurement": "Percent Effect", "setting": "[2]", "result": 3.35, "unit": "%"}
    ]},
    {"smiles": "O=C(c1ccc(F)cc1Cl)N1CCC(Nc2cccnn2)CC1", "values": [
      {"measurement": "Percent Effect", "setting": "[1]", "result": 4.05, "unit": "%"},
      {"measurement": "Percent Effect", "setting": "[2]", "result": -21.1, "unit": "%"}
    ]},
    {"smiles": "CC(=O)c1cccc(NC(=O)CN2CCCCC2C2OCCO2)c1", "note": "(stereo not drawn)", "values": [
      {"measurement": "Percent Effect", "setting": "[1]", "result": 1.76, "unit": "%"},
      {"measurement": "Percent Effect", "setting": "[2]", "result": -1.62, "unit": "%"}
    ]},
    {"smiles": "CN1C(=O)C[C@@H]2[C@@H]1CCN2S(=O)(=O)Cc1ccccc1", "values": [
      {"measurement": "Percent Effect", "setting": "[1]", "result": -2.58, "unit": "%"},
      {"measurement": "Percent Effect", "setting": "[2]", "result": -4.62, "unit": "%"}
    ]},
    {"smiles": "CC(C)(C)CC(=O)N1CC[C@@H]2[C@H](CC1)N(S(C)(=O)=O)CCS2(=O)=O", "values": [
      {"measurement": "Percent Effect", "setting": "[1]", "result": -2.83, "unit": "%"},
      {"measurement": "Percent Effect", "setting": "[2]", "result": -21.6, "unit": "%"}
    ]},
    {"smiles": "Cc1nc(C)c(C(=O)N2CCC(Nc3cccnc3)CC2)s1", "values": [
      {"measurement": "Percent Effect", "setting": "[1]", "result": 16.8, "unit": "%"},
      {"measurement": "Percent Effect", "setting": "[2]", "result": -45.8, "unit": "%"}
    ]},
    {"smiles": "O=C(N1CCC(Nc2cccnn2)CC1)C1(c2ccc(F)cc2)CC1", "values": [
      {"measurement": "Percent Effect", "setting": "[1]", "result": 4.44, "unit": "%"},
      {"measurement": "Percent Effect", "setting": "[2]", "result": -20.3, "unit": "%"}
    ]},
    {"smiles": "COc1ccc(C(O)CNc2c(C#N)c(=O)n(C)c(=O)n2C)cc1", "note": "(stereo not drawn)", "values": [
      {"measurement": "Percent Effect", "setting": "[1]", "result": -3.91, "unit": "%"},
      {"measurement": "Percent Effect", "setting": "[2]", "result": -4.88, "unit": "%"}
    ]},
    {"smiles": "CC(C)OCCCNC(=O)CS(=O)(=O)Cc1ccc(Cl)c(Cl)c1", "values": [
      {"measurement": "Percent Effect", "setting": "[1]", "result": 5.22, "unit": "%"},
      {"measurement": "Percent Effect", "setting": "[2]", "result": 30.4, "unit": "%"}
    ]},
    {"smiles": "COc1ccc(Br)c(C(=O)NCCNc2ccc(C(F)(F)F)cn2)c1", "values": [
      {"measurement": "Percent Effect", "setting": "[1]", "result": 7.7, "unit": "%"},
      {"measurement": "Percent Effect", "setting": "[2]", "result": 23.3, "unit": "%"}
    ]}
  ]
}
